Assay [1] concerns Plasmodium falciparum Sir2 (PF13_0152, Sir2A). As to the kind of experiment: Plasmodium falciparum Sir2A binding compounds – biochemical, small-molecule microarray, 635 nm fluorescence, primary screen (AID 1098).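 Note: score merges spot fluorescence intensity with its signal-to-noise ratio.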 Conditions: fluorescence 635 nm, higher = more signal.
A short description of assay [2]: probe aDKK1 binding to arrayed compounds – biochemical, biotinylated probe, 635/667 nm fluorescence, primary screen (AID 1099).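 Note: score merges 667nm spot fluorescence with signal to noise across triplicate slides.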 The conditions noted are these: small-molecule microarray, higher = more signal.
Assay [3] is described as follows: probe aCHRDL2 binding to arrayed compounds – biochemical, biotinylated probe, 635/667 nm fluorescence, primary screen (AID 1100). The conditions noted are these: small-molecule microarray, higher = more signal.
Assay [4] is described as follows: change in splice reporter luminescence, either direction, cell-based, HEK293, spliceosome inhibition project, primary screen (AID 1101).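 Note: HEK293 cells carrying a splicing-competent luciferase reporter gene; test concentration not given here.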 The conditions noted are these: HEK293 splicing luciferase reporter, 24 h, higher = more signal, called active from +8 up or from −8 down. In general terms: Reporter assays use an easily measured gene product as a stand-in for the process of interest.

The target of assay [5] is Fibroblast growth factor 10 (Homo sapiens) (UniProt O15520). The assay is described as follows: compounds binding fibroblast growth factor 10 – biochemical, small-molecule microarray, 635 nm fluorescence, primary screen (AID 1102). Conditions: FGF10 binding, fluorescence 635 nm, higher = more signal.
Assay [6] deals with glycogen synthase kinase-3 (GSK3A per assay name; protocol says GSK3B). The assay is described as follows: compounds binding glycogen synthase kinase-3 – biochemical, small-molecule microarray, 635 nm fluorescence, GSK3A, primary screen (AID 1103). Note: the record names both GSK3A and GSK3B. Conditions: fluorescence 635 nm, higher = more signal.
Assay [7] addresses Epidermal growth factor receptor (Homo sapiens) (UniProt P00533). The assay is described as follows: compounds binding epidermal growth factor receptor – biochemical, small-molecule microarray, 635 nm fluorescence, primary screen (AID 1104).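 Note: score merges 667 nm emission intensity with spot signal to noise over triplicate slides.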 The conditions noted are these: EGFR binding, higher = more signal.
Assay [8] deals with Follistatin-related protein 3 (Homo sapiens) (UniProt O95633). As to the kind of experiment: compounds binding follistatin-related protein 3 – biochemical, small-molecule microarray, 635 nm fluorescence, primary screen (AID 1105).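 Note: score merges emission near 667 nm and signal to noise per printed spot across three slides.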 The conditions noted are these: FSTL3 binding, higher = more signal.
For assay [9], the target named is Dickkopf-related protein 1 (Homo sapiens) (UniProt O94907). As to the kind of experiment: small molecules binding DKK1 protein – biochemical, small-molecule microarray, 635 nm fluorescence scan, primary screen (AID 1106).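 Note: score merges emission near 667 nm with signal to noise over three replicate slides.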 The conditions noted are these: higher = more signal.
The test system of assay [10] is Inhibin beta A chain (activin A). The assay is described as follows: small molecules binding activin A – biochemical, small-molecule microarray, 635 nm fluorescence scan, primary screen (AID 1107).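 Note: mouse activin A protein probed at 4.33 µg/mL on printed slides; score merges bound-protein fluorescence near 667 nm with spot signal-to-noise.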 The conditions noted are these: INHBA, higher = more signal.
In assay [11] the test system is Human papillomavirus type 1a protein E7 (residues 44-93). As to the kind of experiment: small molecules binding HPV E7 44-93 – biochemical, small-molecule microarray, residues 44-93, 635 nm fluorescence, primary screen (AID 1108).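 Note: E7 fragment applied at 1 µg/mL in TBST for 1 h at 4 C; score combines spot fluorescence with its signal to noise ratio.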 Conditions: fluorescence 635 nm, higher = more signal.
Assay [12] is described as follows: hepatitis C replication reporter changes, two-sided – Huh7 cells, luciferase reporter, HCV replication inhibitor project, primary screen (AID 1109).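 Note: huh7 hepatoma cells harbouring a luciferase neomycin HCV replicon reporter; luciferase luminescence as measure of HCV replicon replication; test concentration not given here.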 Conditions: Huh7 HCV replicon luciferase reporter, 48 h; higher = more signal.
Assay [13] has as its target Left-right determination factor 2 (Homo sapiens) (UniProt O00292). As to the kind of experiment: small molecules binding LEFTY2 protein – biochemical, small-molecule microarray, 635 nm fluorescence scan, primary screen (AID 1110). Conditions: higher = more signal.
The target in assay [14] is Calmodulin-1 (Homo sapiens) (UniProt P0DP23). The assay is described as follows: small molecules binding calmodulin-1 with EGTA – biochemical, small-molecule microarray, Cy5-labelled CALM1, profiling panel (AID 1111).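 Note: labelled calmodulin applied in Tris saline Tween buffer holding calcium plus EGTA and DTT.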 The conditions noted are these: Cy5-CALM1 binding fluorescence, higher = more signal.
Assay [15] has the same target. As to the kind of experiment: small molecules binding Ca-loaded calmodulin-1 – biochemical, small-molecule microarray, Cy5-labelled CALM1, plus calcium, artefact control for SMM control-protein annotation, profiling panel (AID 1112).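 Note: score merges spot fluorescence with signal to noise from triplicate slides.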 The conditions noted are these: Cy5-CALM1 binding fluorescence, higher = more signal.
A short description of assay [16]: probe aWnt5a binding to arrayed compounds – biochemical, biotinylated probe, 635/667 nm fluorescence, primary screen (AID 1113).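 Note: score merges 667 nm fluorescence intensity with signal-to-noise per printed feature.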 The conditions noted are these: small-molecule microarray, higher = more signal.
Assay [17] in a line: probe aShh binding to arrayed compounds – biochemical, biotinylated probe, 635/667 nm fluorescence, primary screen (AID 1114).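 Note: probe is biotin-labelled aShh protein from a stem cell growth factor screen; measures binding of labelled protein to compounds printed on the slide; score merges feature fluorescence at 667 nm with signal-to-noise.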 Conditions: small-molecule microarray, higher = more signal.
Assay [18] in a line: probe aNog binding to arrayed compounds – biochemical, biotinylated probe, 635/667 nm fluorescence, primary screen (AID 1115).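 Note: probe is biotinylated aNog protein used at 0.15 µg/mL for 1 h at 4 C; z-score combines 667 nm fluorescence of each spot with its signal to noise.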 Conditions: small-molecule microarray, higher = more signal.
Assay [19] deals with Torsin-1A-interacting protein 1 (Homo sapiens) (UniProt Q5JTV8). As to the kind of experiment: compound microarray binding of lysate hLAP1 – cell lysate, small-molecule microarray, COS7 lysate, 635/667 nm fluorescence, primary screen (AID 1116). Conditions: 635 nm fluorescence, higher = more signal.
Assay [20] concerns the target Alpha-bungarotoxin (Bungarus multicinctus) (UniProt P60615). As to the kind of experiment: compounds binding labelled alpha-BTX control protein – biochemical, small-molecule microarray, Alexa647 label, 635/667 nm fluorescence, artefact control for SMM control protein annotation, profiling panel (AID 1117). The conditions noted are these: alpha-BTX-A647 binding fluorescence, higher = more signal.

Calls of active or inactive are those of the source.

Sequence of Torsin-1A-interacting protein 1 (Homo sapiens) (Q5JTV8 whole entry, looked up): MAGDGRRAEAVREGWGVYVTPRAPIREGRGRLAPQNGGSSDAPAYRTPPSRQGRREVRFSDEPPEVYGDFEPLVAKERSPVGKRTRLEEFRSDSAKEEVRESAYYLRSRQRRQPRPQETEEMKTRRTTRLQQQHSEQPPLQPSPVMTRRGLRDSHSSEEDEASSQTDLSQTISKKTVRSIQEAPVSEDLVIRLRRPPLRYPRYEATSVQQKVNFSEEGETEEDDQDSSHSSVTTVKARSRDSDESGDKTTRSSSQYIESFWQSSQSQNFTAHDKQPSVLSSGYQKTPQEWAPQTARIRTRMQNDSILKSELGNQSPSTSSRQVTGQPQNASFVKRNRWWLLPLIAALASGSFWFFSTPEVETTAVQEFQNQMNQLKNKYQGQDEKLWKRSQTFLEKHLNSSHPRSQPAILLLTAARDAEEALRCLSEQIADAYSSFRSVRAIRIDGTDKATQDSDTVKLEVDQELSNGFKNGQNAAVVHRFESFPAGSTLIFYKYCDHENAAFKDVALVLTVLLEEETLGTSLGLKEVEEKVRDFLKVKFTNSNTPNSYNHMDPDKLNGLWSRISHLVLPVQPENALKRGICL
Sequence of Follistatin-related protein 3 (Homo sapiens) (O95633 whole entry, looked up): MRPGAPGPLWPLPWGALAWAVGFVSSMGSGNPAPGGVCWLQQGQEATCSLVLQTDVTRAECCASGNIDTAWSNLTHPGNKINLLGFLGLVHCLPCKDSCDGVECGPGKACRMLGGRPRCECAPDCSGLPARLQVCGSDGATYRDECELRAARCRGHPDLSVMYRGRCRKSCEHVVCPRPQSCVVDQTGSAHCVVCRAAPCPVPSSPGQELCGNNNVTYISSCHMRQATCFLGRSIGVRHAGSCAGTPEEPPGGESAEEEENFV
Sequence of Dickkopf-related protein 1 (Homo sapiens) (O94907 whole entry, looked up): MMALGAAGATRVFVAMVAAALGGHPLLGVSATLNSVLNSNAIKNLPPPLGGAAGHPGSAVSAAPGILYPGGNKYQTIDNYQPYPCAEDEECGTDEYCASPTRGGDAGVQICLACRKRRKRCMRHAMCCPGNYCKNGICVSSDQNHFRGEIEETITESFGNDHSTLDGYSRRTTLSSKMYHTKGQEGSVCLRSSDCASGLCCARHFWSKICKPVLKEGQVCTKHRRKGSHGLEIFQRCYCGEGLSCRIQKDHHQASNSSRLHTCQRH
Sequence of Left-right determination factor 2 (Homo sapiens) (O00292 whole entry, looked up): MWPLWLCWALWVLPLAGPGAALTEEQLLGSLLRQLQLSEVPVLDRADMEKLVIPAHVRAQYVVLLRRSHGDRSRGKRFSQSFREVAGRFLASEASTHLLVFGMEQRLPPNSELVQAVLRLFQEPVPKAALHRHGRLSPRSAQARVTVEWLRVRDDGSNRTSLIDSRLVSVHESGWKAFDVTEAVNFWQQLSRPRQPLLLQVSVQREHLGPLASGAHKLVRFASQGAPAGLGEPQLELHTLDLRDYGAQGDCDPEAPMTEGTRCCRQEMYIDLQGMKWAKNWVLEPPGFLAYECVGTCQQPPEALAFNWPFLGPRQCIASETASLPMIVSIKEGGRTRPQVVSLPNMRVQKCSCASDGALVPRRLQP
Sequence of Alpha-bungarotoxin (Bungarus multicinctus) (P60615 whole entry, looked up): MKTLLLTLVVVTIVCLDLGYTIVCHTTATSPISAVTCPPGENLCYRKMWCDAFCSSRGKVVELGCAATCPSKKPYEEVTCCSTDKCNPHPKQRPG
Sequence of Fibroblast growth factor 10 (Homo sapiens) (O15520 whole entry, looked up): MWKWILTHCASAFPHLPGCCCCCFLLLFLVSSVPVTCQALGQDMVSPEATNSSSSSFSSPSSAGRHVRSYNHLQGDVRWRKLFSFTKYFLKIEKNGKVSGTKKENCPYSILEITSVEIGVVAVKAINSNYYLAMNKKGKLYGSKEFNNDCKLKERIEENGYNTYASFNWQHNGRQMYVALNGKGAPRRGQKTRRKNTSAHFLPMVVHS
Sequence of Epidermal growth factor receptor (Homo sapiens) (P00533 whole entry, looked up): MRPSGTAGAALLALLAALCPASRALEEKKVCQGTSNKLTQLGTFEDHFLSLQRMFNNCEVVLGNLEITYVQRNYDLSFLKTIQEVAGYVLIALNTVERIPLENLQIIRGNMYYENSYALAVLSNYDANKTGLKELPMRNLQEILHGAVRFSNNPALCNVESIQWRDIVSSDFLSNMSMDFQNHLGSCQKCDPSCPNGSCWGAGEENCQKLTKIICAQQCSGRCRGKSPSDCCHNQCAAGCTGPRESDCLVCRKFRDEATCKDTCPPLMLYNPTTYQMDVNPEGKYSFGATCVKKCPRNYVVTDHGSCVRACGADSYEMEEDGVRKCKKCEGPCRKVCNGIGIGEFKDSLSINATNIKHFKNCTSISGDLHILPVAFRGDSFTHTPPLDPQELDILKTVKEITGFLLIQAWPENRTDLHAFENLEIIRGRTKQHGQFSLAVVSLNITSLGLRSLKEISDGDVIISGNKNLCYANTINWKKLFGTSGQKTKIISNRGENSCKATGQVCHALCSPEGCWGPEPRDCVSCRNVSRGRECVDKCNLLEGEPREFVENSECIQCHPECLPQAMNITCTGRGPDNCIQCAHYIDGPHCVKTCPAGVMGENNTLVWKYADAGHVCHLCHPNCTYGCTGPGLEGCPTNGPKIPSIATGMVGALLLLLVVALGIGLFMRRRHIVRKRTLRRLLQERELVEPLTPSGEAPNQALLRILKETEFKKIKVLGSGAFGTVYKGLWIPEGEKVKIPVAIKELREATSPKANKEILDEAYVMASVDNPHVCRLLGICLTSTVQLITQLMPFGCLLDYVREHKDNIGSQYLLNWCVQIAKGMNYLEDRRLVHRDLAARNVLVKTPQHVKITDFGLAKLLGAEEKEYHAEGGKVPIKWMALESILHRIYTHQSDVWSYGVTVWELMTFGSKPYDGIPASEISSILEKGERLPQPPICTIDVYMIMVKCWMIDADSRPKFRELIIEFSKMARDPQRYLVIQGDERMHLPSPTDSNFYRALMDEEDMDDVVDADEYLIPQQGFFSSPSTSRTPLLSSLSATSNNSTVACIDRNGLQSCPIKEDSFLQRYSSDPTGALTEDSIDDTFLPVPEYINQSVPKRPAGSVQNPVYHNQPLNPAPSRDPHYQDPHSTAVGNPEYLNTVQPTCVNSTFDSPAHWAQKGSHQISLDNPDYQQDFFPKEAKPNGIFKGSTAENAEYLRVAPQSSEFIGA

For `NCCCCCCNC(=O)[C@H]1C[C@H]2C(=O)NCC(=O)N2[C@H]1c1cccc(OCCO)c1`, the composite z-score in assay [1] amounted to 1.56; in assay [2], 0.0447; in assay [3], 0.161; in [5], 0.641; in [6] it was 1.1; in assay [7], 0.544. For the same molecule, the composite z-score is 0.563 in [8]; 0.978 in [9]; -0.0745 in assay [10]; 0.298 in assay [11]; 0.816 in [13]; -0.0421 in assay [14]. Further, the composite z-score in assay [15] is -0.369; in [16] it was -0.0643; in assay [17], 0.199; in [18] it was 0.0234; in [19], 0.963; in assay [20], 1.37. In addition, the z-score was -0.283 (inactive) in assay [4] and -0.128 in assay [12].

As to `CC(c1ccccc1)C(O)C1C=CC2C(=O)NC(=O)C2N1Nc1ccccn1` (stereo not given), the composite z-score in assay [1] turned out to be 0.459; in assay [2], 0.0178; in [3] it was 0.585; in [5], 0.831; in assay [6], 0.767; in assay [7], 0.532. The composite z-score in [8] was 1.01; in [9], 0.481; in assay [10] it was 1.41; in [11], 1.35; in assay [13], 0.313; in assay [14], -0.104. Further, the composite z-score is -0.487 in assay [15]; -0.0478 in assay [16]; -0.138 in [17]; 0.496 in [18]; 0.903 in assay [19]; 0.672 in assay [20]. Besides, the z-score in assay [4] was 1.63 (inactive); in assay [12], 0.355.

Take `CCCCC=C[C@@H](NC(=O)c1cccs1)c1ccccc1`: the composite z-score is -0.15 in assay [1]; -0.0451 in [2]; 0.359 in assay [3]; 0.44 in assay [5]; 0.476 in assay [6]; -0.273 in assay [7]. The composite z-score in [8] is -0.171; in assay [9], 0.13; in assay [10], 0.764; in assay [11] it was 0.861; in assay [13], -0.286; in [14], 0.524. The composite z-score in [15] was 0.906; in assay [16] it was -0.124; in [17] it was 0.166; in [18] it was -0.269; in [19], 0.159; in assay [20], 0.748. For the same molecule, the z-score was -3.77 (inactive) in assay [4] and -2.74 in [12].

Turning to `[N-]=[N+]=NCc1ccccc1C[C@]1(C(=O)NCCN2CCOCC2)N=C(c2ccc(OCCCO)cc2)O[C@H]1c1ccccc1N=[N+]=[N-]`, the composite z-score in [1] amounted to 0.8; in assay [2], 0.838; in assay [3], 1.11; in [5], 0.636; in assay [6] it was 1.15; in [7], 0.294. Further, the composite z-score was 0.504 in assay [8]; -0.233 in assay [9]; 0.819 in assay [10]; 0.927 in assay [11]; 0.391 in [13]; 1.2 in assay [14]. In addition, the composite z-score in [15] was 0.655; in [16] it was 0.0903; in assay [17], 0.21; in [18] it was 1.73; in [19], 1.51; in [20] it was 0.919. Moreover, the z-score was -0.947 (inactive) in assay [4] and -1.76 in [12].

Consider `Cc1ccc(S[C@]2(C(=O)NC3CC3)CC(=O)N(Cc3ccccc3)[C@@H]2c2ccc(CO)cc2)cc1`, for which the composite z-score in assay [1] was 0.325; in assay [2] it was 0.224; in assay [3], 0.892; in assay [5], -0.829; in assay [6], -0.414; in assay [7], -0.679. Further, the composite z-score was -0.217 in assay [8]; 0.539 in [9]; 0.194 in assay [10]; -0.269 in [11]; -1.19 in assay [13]; -0.274 in [14]. Besides, the composite z-score is 0.176 in assay [15]; -0.197 in [16]; -0.237 in assay [17]; 0.314 in assay [18]; 1.39 in assay [19]; 0.848 in [20]. Further, the z-score in assay [4] was -0.61 (inactive); in [12] it was -0.921.

For the molecule `COc1ccc(C#Cc2ccc3c(c2)[C@]2(C(=O)N3)[C@H](C(=O)NC[C@H](O)c3ccccc3)[C@H]3C(=O)O[C@H](c4ccccc4)[C@H](c4ccccc4)N3[C@@H]2c2ccc(OCCO)cc2)cc1`, the composite z-score in [1] amounted to 1.33; in assay [2], 0.0324; in [3] it was 0.236; in assay [5], 1.25; in assay [6], 1.28; in assay [7], 0.487. Also, the composite z-score in assay [8] was found to be 1.26; in assay [9], 0.31; in assay [10] it was 0.123; in assay [11], 1.43; in assay [13], 0.965; in assay [14], 0.841. Besides, the composite z-score in [15] is -0.203; in [16] it was 0.0037; in [17] it was 0.327; in [18] it was -0.611; in [19] it was 0.952; in assay [20] it was 1.76. In addition, the z-score in assay [4] is -1.46 (inactive); in [12], -2.13.
